Most compounds without a hit are left out; they make up all but 19% or so of the library.
Pf growth 96h: Primary qHTS for delayed death inhibitors of the malarial parasite plastid, 96 hour incubation; 320,000 compounds, 6.9% hits; P. falciparum luciferase reporter growth, 96 h; Potency, µM (doses to about 28.7 µM), inactives show at the highest dose activity change, negative = inhibition, actives largely listed as inhibitors; AID 504834, 2011; also: potency is read from the fitted curve at half-maximal effect; % is scaled to controls: 0 for no effect and ±100 for the full control effect
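P. falciparum expressing integrated firefly luciferase, in erythrocytes at 2% hematocrit, 0.05% parasitemia, incubated with compounds 96 h at 37 C, 5% CO2. Growth inhibition read as loss of luminescence; two-generation exposure targets delayed-death apicoplast inhibitors.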
SARS PLP yeast: qHTS of Yeast-based Assay for SARS-CoV PLP; S. cerevisiae expressing SARS-CoV PLpro, growth rescue; Potency, µM (top dose mostly 32.9 µM), inactives show at the top dose activity, positive = growth rescue, usual class: activators; 330,000 compounds, 0.19% hits; calls by dose curve; also: potency is read from the fitted curve at half-maximal effect; 0% is about no effect; nearly all actives have a fitted effect of over 55% in size
Shiga toxin inh: A qHTS for Small Molecule Inhibitors of Shiga Toxin; AID 2315, 2010; Vero cells, Shiga toxin protein synthesis inhibition reporter; inhibition, % at 38.7 µM; 290,000 compounds, 9.2% hits; in the data active = inhibition mostly above about 28%, no sharp cut-off; inactive = mostly below about 43%; also: 0% is about no effect
AMA1 RON2 block: qHTS for Inhibitors of AMA1-RON; Towards Development of Antimalarial Drug Lead: Primary Screen | AlphaScreen AMA1-biotinylated RON2 peptide binding | Potency, µM (top dose mostly 58.2 µM), for the others: top-dose activity change, negative = inhibition, usual class: inhibitors | 360,000 compounds, 0.2% hits | AID 720542, 2013;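 also: potency is read from the fitted curve at half-maximal effect; 0% = vehicle wells and -100% = peptide control; nearly all actives have a fitted effect of over 45% in size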
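AMA1 (3D7) with his tag at 25 nM final met compounds first, then biotinylated RON2 peptide at 25 nM; detection used donor plus acceptor beads, 10 µg/mL apiece, read by AlphaScreen after 30 min at room temperature.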
CHX counter: Cycloheximide Counterscreen for Small Molecule Inhibitors of Shiga Toxin. cell reporter, cycloheximide protein synthesis inhibition counterscreen. max response, %. 300,000 compounds, 12% hits; in the data active = max response mostly above about 13%, no sharp cut-off; inactive = mostly below about 14%; also: read at 38.3 µM for the half of the compounds with a filed dose; 0% is about no effect
Pf growth 48h: Primary qHTS for delayed death inhibitors of the malarial parasite plastid, 48 hour incubation; P. falciparum luciferase growth in erythrocytes, 48 h; AID 504832, 2011; Potency, µM (series often up to 28.7 µM), for inactives: top-dose activity change, negative = inhibition, actives largely listed as inhibitors; 310,000 compounds, 5.9% hits; also: potency is read from the fitted curve at half-maximal effect; % is scaled to controls: 0 for no effect and ±100 for the full control effect
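Cell-based growth assay: transgenic P. falciparum expressing firefly luciferase, cultured in red cells within RPMI 1640 containing 0.5% w/v Albumax, 24 mM bicarbonate and gentamycin. A drop in luciferase activity indicates inhibition.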
* = called active by the depositor; ? = inconclusive; / = not tested or not shown; [ ] = another dose, or the depositor's remark. Unless noted, calls follow the shape of the dose curve; as a rule, active = well fitted curve in the direction sought with a large enough effect; inconclusive = small, poorly fitted or top-dose-only effect, or another doubt; inactive = no such curve, though single readings can be large; an effect the other way counts as inactive or inconclusive.

SMILES | Pf growth 96h | SARS PLP yeast | Shiga toxin inh | AMA1 RON2 block | CHX counter | Pf growth 48h
O=C(O)c1cc(C(=O)O)c(-c2ccccc2)c(C(=O)O)c1 | ? | 8% | -6 | -3% | -2 | 2.9µM*
NC(Cc1ccc(F)cc1)c1csc(Nc2ccc(C(=O)c3ccccc3)cc2)n1 (stereo not drawn) | / | / | / | 30% | / | /
Cc1cccc(N(C)c2cc(C)nc3nc(C)nn23)c1 | ? | -9% | 7 | 0% | 10 | 5%
c1ccc(CNc2ncnc3nc[nH]c23)cc1 | ? | 2% | 17 | 7% | 13 | /
Cc1cccc(NC(=S)NNC(=O)c2csc(C(C)C)c2)c1 | 116% | 25% | 42* | 48% | 42* | 128%
COc1ccc2c(c1OC)C(=O)N(c1nccs1)C2 | 91% | 11% | 66 | 0% | 34* | 98%
Cc1cccc(NC(=O)CCS(=O)(=O)c2ccc3c(c2)oc(=O)n3C)c1 | 8.3µM* | -1% | -7 | 4% | -7 | 5%
COc1ccc(C(C(=O)NC2CCCCC2)N(CC2CCCO2)C(=O)C2COc3ccccc3O2)cc1OC (stereo not drawn) | 1% | 11% | -10 | 32% | -5 | 12µM*
O=C(C(Cc1ccccc1)N1C(=O)c2ccccc2C1=O)N1CCc2ccccc21 (stereo not drawn) | ? | 4% | 10 | 7% | -3 | 15µM*
CNC[C@H]1OCc2ccccc2-c2ccccc2C(=O)N([C@H](C)CO)C[C@H]1C | / | / | / | 6% | / | /
CCC(C)(C)C1CCc2[nH]nc(C(=O)NCc3ccccn3)c2C1 (stereo not drawn) | 9.3µM* | 5% | / | 106% | / | 15µM*
Cc1cc(C)cc(NC(=O)N2CCCN(Cc3c(F)cccc3Cl)CC2)c1 | ? | 1% | 3 | 2% | -2 | ?
O=C(Nc1ccccc1)c1cccc(-c2nnc(-c3ccccc3)o2)c1 | 6% | 9% | -4 | -2% | 17* | 55%
O=C(CCc1nnc(CCCCc2ccccc2)o1)NCCCc1cccnc1 | 2% | 2% | 4 | 6% | 25 | -5%
CC(=O)Nc1cccc(NC(=O)CSc2nccn2Cc2ccccc2)c1 | 4% | ? | 21 | -1% | 13 | -12%
COc1ccc(OC)c(C(=O)CSc2nnnn2C)c1 | 31% | 0% | 18 | -3% | 4 | 7%
O=c1[nH]c(CN2CCN(c3ccccc3Cl)CC2)nc2ccsc12 | ? | 3% | 1 | 28% | 1 | -6%
CN(CC(=O)Nc1ccc(F)cc1)C(=O)c1ccc2ccccc2n1 | 3% | 0% | / | -5% | / | 2%
CCCCC(=O)Nc1cccc(-c2nnc(-c3ccccc3)o2)c1 | 64% | 18% | 43* | -1% | 35* | ?
O=[N+]([O-])c1ccc(-n2nncc2-c2ccc(Cl)cc2)cc1 | / | -3% | -16 | -11% | 1 | -7%
Cc1cccc(-n2c(O)c(C=NCCCN3CCOCC3)c3ccccc3c2=O)c1 | ? | 0% | 15 | -4% | 7 | 7.4µM*
CN(C(=O)COC(=O)CCc1c[nH]c2ccccc12)c1ccccc1 | -1% | 1% | / | -2% | / | ?
Cc1ccn(-c2cc(O)c(-n3ccc(C)n3)cc2O)n1 | 1% | -6% | 46 | 4% | 14* | 41%
C=CCN1CC(C(=O)N(CCCN(C)C)C(=O)NCC)CC2c3cccc4[nH]cc(c34)CC21 (stereo not drawn) | 11µM* | / | -3 | / | 12 | 19µM*
C[n+]1c2cc(N)ccc2cc2ccc(N)cc21 | 0.034µM* | / | / | -6% | / | 0.048µM*
O=C(CSc1ccc(Cl)cc1)N1CCN(c2c(Cl)cccc2[N+](=O)[O-])CC1 | 125% | -15% | 46 | ? | 56* | 7%
CCCCCOC(=O)C1=C(C)N(C)C(=O)NC1c1cc(Br)c(O)c(OC)c1 (stereo not drawn) | 3%[5.75 µM] | -1% | -25 | 0% | -2 | ?
O=C(CN1CCc2cc3c(cc2C1)OCCCO3)Nc1c(F)cccc1F | ? | 1% | 5 | -3% | -3 | 6%
COc1ccc(OCc2cc(C(=O)N3CCC(OC)CC3)no2)c2ccccc12 | -36% | -8% | 126* | -17% | 41* | -9%
